Each structure is given as a SMILES string. The campaign covered roughly 200,000 compounds. About 18,000 (9%) were called active. Shown is part of a subset that was picked to be rich in actives. Unmarked numbers belong to inactive results. Rule as the data show it: active = inhibition above about 50%; inactive = the rest.

A short description of the test: Leishmania major promastigote growth inhibition, primary screen (AID 1063).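 Also: promastigotes grown with compound for 44 hours at 28 °C.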 The following applies: Leishmania major promastigotes, resazurin fluorescence viability; at 10 µM; stronger effect = higher value. (The colour change of resazurin is a common sign of viable cells or microbes.)
For the compound `COC(=O)C1=C(N)Oc2cc(C)oc(=O)c2C1c1cccnc1` (stereo not drawn), the inhibition (as a rule, the drop in the measured response relative to a control, in per cent) is 42.3%.
As to `COc1ccc(NC(=O)C(=O)NCC(=O)Nc2cccc(C(F)(F)F)c2)cc1`, the inhibition was -4.66%.
Turning to `CCOC(=O)Cc1csc(NC(=O)COc2ccc3c(C)cc(=O)oc3c2)n1`, the inhibition was 13.5%.
For `CCCC(=O)C1CCN(Cc2ccccc2)CC1` the value was 82.8% (active).
For `CCOC(=O)N1CCN(C(=O)Cn2cnc3ccccc3c2=O)CC1` the value was -4.19%; for `CCOC(=O)C1(CC2CCCCO2)CCN(Cc2nc(-c3cccs3)oc2C)CC1` (stereo not drawn), 19.6%.
For `O=C(Nc1nnc(C2COc3ccccc3O2)o1)c1ccc(F)cc1` (stereo not drawn) the value was 84.8% (active).
In the case of `Cc1ccc(N(C(=O)Cc2cccs2)C(C(=O)NCC2CCCO2)c2ccncc2)cc1` (stereo not drawn), the inhibition is 3.99%.
For `COCn1c(COc2ccccc2)nc2ccccc21`, the inhibition is 1.65%.
`S=c1[nH]nc(-c2cccnc2)n1/N=C/C(Cl)=C\c1ccccc1`: the inhibition was 86% (active).
Under `COc1ccc(-c2ccc(CNCCCN3CCOCC3)o2)cc1Cl` stands 40%; under `O=C(Oc1cccc(NC2=NS(=O)(=O)c3ccccc32)c1)c1ccncc1`, -2.71%.
For `CN(/C(=N/S(=O)(=O)c1cccs1)c1ccccc1)c1ccc(O)cc1` the value was 7.12%; for `COc1ccc(NC(=O)N2CCCC(c3nc(-c4ccc(F)cc4)no3)C2)cc1` (stereo not drawn), -5.76%; for `CCOP(=O)(OCC)C(Nc1cccc(C)c1)c1ccc(F)cc1` (stereo not drawn), 61.2% (active).
Under `CC(Nc1nc(N2CCN(CCO)CC2)nc2ccccc12)c1ccccc1` (stereo not drawn) stands 16.7%; under `CCOC(=O)C1=NOC(Cn2cc(C(C)=O)c(=O)[nH]c2=O)C1` (stereo not drawn), 1.88%; under `Cc1cc(NS(=O)(=O)c2ccc(NC(=O)c3cccc(OC(F)F)c3)cc2)nc(C)n1`, -1.79%.
In the case of `O=C(Cc1c[nH]c2ccccc12)OCCOC(=O)Cc1c[nH]c2ccccc12`, the inhibition was 94.7% (active).
Under `CCOC(=O)C(CC)/C(C)=N\NC(=O)c1cccc(C)c1` (stereo not drawn) stands -5.28%.
Under `CCOC(=O)c1cnc(-n2nc(C)cc2C)nc1-n1nc(C)cc1C` stands 33%.
Consider `COc1ccc(CNC(=O)C2CCN(S(C)(=O)=O)CC2)cc1`, for which the inhibition was 7.6%.
Under `CCn1c(COc2ccccc2)nnc1SCC(=O)NCc1ccco1` stands -5.1%; under `CC1(C)C(c2cccs2)=[N+]([O-])C2(CCCCC2=O)N1O` (stereo not drawn), -6.22%; under `COCCNC(=S)N1CCC(NC(=O)C23CC4CC(CC(C4)C2)C3)CC1`, 73.8% (active).
Under `Cc1ccc(C(=O)O)cc1N1C(=O)CCCC1=O` stands -2.53%; under `Cc1nc(N2CCCCC2)sc1C=O`, 6.31%.
Under `Cc1ccc(C2CC(c3cccc(C)c3)n3nc(N)nc3N2)cc1` (stereo not drawn) stands 67.6% (active).
For the compound `CCn1c(NC(=O)c2ccccc2)c(-c2cccs2)c(=O)c2ccccc21`, the inhibition was 0.95%.
Under `O=C(NC(Nc1nc2ccc([N+](=O)[O-])cc2s1)(C(F)(F)F)C(F)(F)F)c1ccccc1` stands 100% (active); under `CN(C)S(=O)(=O)c1cccc(NC(=O)COC(=O)C2(c3ccccc3F)CCCC2)c1`, 28.6%.
Under `O=C(COC(=O)C12CC3CC(CC(O)(C3)C1)C2)NC12CC3CC(CC(C3)C1)C2` stands 17.4%; under `COc1ccc(-c2csc(Nc3ccccn3)n2)cc1`, 15.6%.
Take `COc1ccc(C)cc1NC(=O)c1ccc(-c2ccc(C(C)=O)cc2)o1`: the inhibition is -4.3%.
With `COC(=O)c1ccc(CSc2nc3ccccc3c(=O)n2-c2cccc(OC)c2)o1`, the inhibition is 46.8%.
For `O=C(O)C1CC=CCC1C(=O)Nc1ccccc1C(=O)N1CCN(c2ccccc2)CC1` (stereo not drawn) the value was -4.97%; for `CN(C(=O)CSc1nncc2ccccc12)C1CCCCC1`, 0.99%.
For `Cn1nc(-c2ccc(N3CCOCC3)c(NC(=O)c3ccccc3)c2)c2ccccc2c1=O` the value was 77% (active).
Consider `Cc1ccc(Nc2nc(CSc3nnc(-c4ccncc4)n3-c3ccccc3C)cs2)cc1`, for which the inhibition is 28.5%.
For `CCCCn1nc(C(=O)OCC(=O)Nc2sccc2C(N)=O)c2ccccc2c1=O` the value was -6.96%.
Turning to `CC(C)OCCCNc1ncnc2c1[nH]c1ccc(F)cc12`, the inhibition was 36.3%.
Under `COc1cc(Cl)c(S(=O)(=O)n2cnc(C)c2)cc1Cl` stands 2.35%; under `Cc1ccnc2nc(C(=O)Nc3nnc(-c4ccccc4)o3)nn12`, -14.4%.
In the case of `CCOC(=O)N1CCN(CC(=O)Nc2ccc(F)cc2)CC1`, the inhibition is -5.71%.
For `CN(C)CCCn1c(SCCN2C(=O)c3ccccc3C2=O)nc2ccccc2c1=O` the value was -2.2%; for `N#Cc1ccccc1-n1c(N)c(C(=O)N2CCCC2)sc1=S`, 52.1% (active); for `COc1ccc(CCN(C)CCN2C(=O)c3ccccc3C2=O)cc1OC`, -2.69%.
`CN1CCN(C(=O)CCc2nc(-c3ccc(Cl)cc3)no2)CC1`: the inhibition was -4.14%.
For the compound `O=C(Nc1cccc(Cl)c1)c1cc([N+](=O)[O-])ccc1N1CCN(CCO)CC1`, the inhibition is 0.91%.
Under `Cn1c(C(=O)NCCN2CCc3ccccc3C2)cc2c(=O)[nH]c3ccccc3c21` stands 11.6%; under `Cc1nnc(SC(C(=O)Nc2cc(Cl)cc(Cl)c2)c2ccccc2)[nH]c1=O` (stereo not drawn), -10.6%.
For `O=C(/C=C/c1cccs1)c1cc(Cl)ccc1OC(=O)N1CCOCC1` the value was 100% (active); for `O=C(O)c1ccccc1-c1ccccc1C(=O)NCc1cccnc1`, -6.64%; for `CCCN(CC(=O)Nc1ccc(C(N)=O)cc1)CC(=O)Nc1ccccc1C`, 7.98%.
Take `c1ccc(Nc2nc(N3CCOCC3)c3ccccc3n2)cc1`: the inhibition is 79.3% (active).
Consider `COc1ccc(CNc2c(CO)cnc3c2cnn3C)cc1`, for which the inhibition was -4.57%.
Regarding `CC(=O)c1cc(-c2ccccc2)n(CC(=O)NC2CCCCC2)c1C`, the inhibition was -2.4%.
For `CC1CCCN(S(=O)(=O)c2ccc(N(C(=O)c3cnccn3)C(C(=O)NC3CCCCC3)c3cccs3)cc2)C1` (stereo not drawn) the value was 69.2% (active); for `O=C(Nc1ccc(-c2ccc3nncn3n2)cc1)C1CCCCC1`, -4.63%.
Turning to `Cc1ccccc1CN1C[C@@H]2C[C@@H](c3ccc4nsnc4c3)N3CCC[C@@]23C1=O`, the inhibition was 78.4% (active).
For `CC/C(=N\NC(=S)NC(C)C)c1ccc(OC(F)F)cc1`, the inhibition was 16.9%.
For `COc1cc(/C=C/C(=O)O)cc(S(=O)(=O)Nc2ccccc2SC)c1OC` the value was 46.9%.
For `O=C(Nc1cccc(F)c1)N1C2CCC1CC(O)(c1cccnc1)C2` (stereo not drawn) the value was 4.96%; for `CC(C)CNC(=O)/C=C/C(=O)O`, 1.32%; for `Clc1ccc(-c2cc(C3CCNCC3)[nH]n2)c(Cl)c1`, 94.3% (active).
For `Cc1ccc(F)cc1NC(=O)Cc1nn(C)c(=O)c2ccccc12` the value was -5.08%; for `COc1ccc(/C=N/S(=O)(=O)c2ccccc2)cc1OC`, 0.14%.
Consider `CS(=O)(=O)N(CC(=O)N1CCCC1)Cc1ccccc1`, for which the inhibition was -5.77%.
For `Oc1ccc(-c2nncn2-c2ccccc2)cc1` the value was -8.74%; for `O=C(CSc1ccc([N+](=O)[O-])cn1)Nc1ccc(N2CCOCC2)c(Cl)c1`, 8.08%; for `O=C(CN1CCN(S(=O)(=O)c2ccc(F)cc2)CC1)Nc1ccccc1F`, 1.33%.
Regarding `CCCCCCCCn1c2c(c(=N)c3c1CCC3)CCCC2`, the inhibition is 101% (active).
For `CC(C)(C)NCc1cc(Br)ccc1OC1CCCC1` the value was 15.5%.
As to `CCCCNS(=O)(=O)c1ccc2nc(SCC(=O)Nc3cc(C)cc(C)c3)[nH]c2c1`, the inhibition is -3.48%.
In the case of `CCC(C)(C)n1nnnc1C(c1cccs1)N1CCN(Cc2ccccc2)CC1` (stereo not drawn), the inhibition was 50.4% (active).
As to `COc1ccccc1NC(=O)c1ccc(C)s1`, the inhibition was 13.5%.
For `N#C/C(C(=S)Nc1ccccc1)=C1/NN=C(N2CCOCC2)N1c1ccccc1`, the inhibition is 4.1%.
Turning to `COc1ccc(CC(=O)Nc2cc(S(=O)(=O)N3CCCCC3)ccc2N2CCN(C)CC2)cc1`, the inhibition was 47%.
For `CC(=O)c1cccc(CN2CCC(CO)(Cc3ccccc3)CC2)c1` the value was 14%; for `Cc1ccc(F)cc1NC(=O)c1ccc2c(c1)OCO2`, -6.66%.
Under `Cc1cccc(C(=O)NC(=S)N2CCN(c3ccc([N+](=O)[O-])cc3)CC2)c1` stands 36.9%; under `Cc1[nH]c2ccccc2c1-c1ccc(Cl)nn1`, -2.46%; under `CCCCCOc1ccc(CSC2=NCCN2)cc1[N+](=O)[O-]`, 88.3% (active).
Under `CC(CC(=O)C1C(C)C=CCC1(C)C)NNC(N)=O` (stereo not drawn) stands -5.44%; under `Cc1ccc(N=C2NC(=O)c3cccc([N+](=O)[O-])c32)cc1`, -1.43%; under `CCCn1c(C(O)c2cc(OC)ccc2OC)nc2ccccc21` (stereo not drawn), 19%.
With `Cn1c(=O)c2c(nc(N3CCCCCC3)n2CC(O)COc2ccc(Cl)cc2)n(C)c1=O` (stereo not drawn), the inhibition is 56.5% (active).
For `COc1cc(NC(=S)N2CCCC(C)C2)c(OC)cc1Cl` (stereo not drawn) the value was 6.09%; for `N#Cc1cccc(NC(=O)CCC2CCCC2)c1`, 5.79%; for `CC1(C)CN(c2ccc(-c3ccnc4ncnn34)cc2)C1=O`, 8.31%.
For `COc1ccc(C(=O)ON=C2c3ccccc3-c3ccccc32)cc1OC`, the inhibition is -6.29%.
For `COc1ccc(Cl)cc1C(=O)NNC(=S)NC(=O)/C=C/c1ccco1` the value was 18.7%.
`O=C(c1cccs1)N1CCCC(c2nc(-c3ccc(F)cc3)no2)C1` (stereo not drawn): the inhibition is -8.27%.
